Screening results from PubChem.
KCNQ2 enhance – potentiators of rat KCNQ2 potassium channel. actives 0.54% (n = 310,000). B-score at 10 µM. Potassium voltage-gated channel subfamily KQT member 2 (Rattus norvegicus), O88943. AID 2239, 2010. CHO-K1 KCNQ2, FluxOR thallium flux fluorescence; hits give high values;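 active = fluorescence ratio B-score at least 3 SD of library B-scores, with initial fluorescence B-score within 3 of them, cut at about 5.3 in these data; same plate scores as AID 2156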;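 note: B-score of peak minus minimum over baseline fluorescence ratio after K+ and Tl+ stimulus; positive B-score means potentiation of KCNQ2 with more thallium influx and brighter signal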
Target sequence (O88943 whole entry, looked up): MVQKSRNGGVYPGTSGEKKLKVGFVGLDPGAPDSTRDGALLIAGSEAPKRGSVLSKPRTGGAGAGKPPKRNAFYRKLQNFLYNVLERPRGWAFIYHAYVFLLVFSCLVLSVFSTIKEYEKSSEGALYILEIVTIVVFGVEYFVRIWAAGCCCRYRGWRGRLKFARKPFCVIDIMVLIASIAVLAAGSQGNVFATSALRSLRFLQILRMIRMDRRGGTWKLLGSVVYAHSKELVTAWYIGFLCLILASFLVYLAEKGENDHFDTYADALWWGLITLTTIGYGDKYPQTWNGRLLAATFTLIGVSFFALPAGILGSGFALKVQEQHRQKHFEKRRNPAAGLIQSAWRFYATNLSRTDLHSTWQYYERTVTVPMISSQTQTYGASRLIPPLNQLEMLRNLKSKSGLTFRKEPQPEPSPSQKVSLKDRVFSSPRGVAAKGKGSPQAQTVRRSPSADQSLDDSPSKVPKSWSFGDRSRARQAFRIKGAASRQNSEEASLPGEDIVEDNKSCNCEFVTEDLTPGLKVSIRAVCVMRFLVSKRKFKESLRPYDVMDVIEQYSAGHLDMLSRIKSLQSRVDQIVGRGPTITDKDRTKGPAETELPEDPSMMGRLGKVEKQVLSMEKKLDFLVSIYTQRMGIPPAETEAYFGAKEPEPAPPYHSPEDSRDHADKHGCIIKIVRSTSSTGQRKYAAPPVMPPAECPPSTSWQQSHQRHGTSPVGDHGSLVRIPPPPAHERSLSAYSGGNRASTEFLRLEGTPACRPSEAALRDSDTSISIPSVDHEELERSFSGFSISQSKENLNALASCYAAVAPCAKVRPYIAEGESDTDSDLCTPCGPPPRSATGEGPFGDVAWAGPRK
KCNQ2 block – rat KCNQ2 potassium channel inhibitors, primary screen, cell-based, CHO-K1, FluxOR thallium flux, B-score; AID 2156, 2009; actives 1.1% (n = 310,000); B-score at 10 µM; Potassium voltage-gated channel subfamily KQT member 2 (Rattus norvegicus), O88943; 20 min; hits give low values;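 active = fluorescence ratio B-score at most minus 3 library SDs, with starting brightness B-score within 2 library SDs, cut at about -5.5 in these data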
Numbers stand for hits; n = inactive; x = no result given. Most compounds without a hit are left out; they make up all but 1.6% or so of the library.

SMILES | KCNQ2 enhance | KCNQ2 block
COCCn1c(SCC(=O)Nc2ccccc2OC)nc2ccccc21 | x | n
O=C(NC(=S)Nc1ccccc1)c1cccs1 | n | n
COc1ccccc1CC(=O)Nc1cccc2ccccc12 | x | n
CCC(=O)N1CCN(c2ccccc2NC(=S)NC(=O)c2ccco2)CC1 | x | n
Nc1nc2c(Cl)cc(Cl)cc2s1 | n | n
CCOC(=O)C1CCCN(C(=O)c2cc(Nc3ccc(OC)c(OC)c3)nc3ccccc23)C1 (stereo not drawn) | x | n
O=C(CNC(=O)c1nc[nH]c1C(=O)N1CCc2ccccc2C1)OCc1ccccc1 | n | -5.57
COc1cc(CNCc2ccccc2)cc(Cl)c1OC | n | n
CCOc1ccc(/C=C2\SC(=S)NC2=O)cc1OC | n | n
Cc1cc(C(=O)NCC(=O)OC(C(=O)Nc2cc(C(F)(F)F)ccc2Cl)c2ccccc2)ccc1[N+](=O)[O-] (stereo not drawn) | n | -5.8
COc1ccccc1OCC(=O)Nc1ccccc1C(=O)N1CCCCC1 | x | n
O=C(NCC1CCCO1)c1cc2ccccc2oc1=O (stereo not drawn) | x | n
CCOC(=O)c1ccccc1NC(=O)N1CCn2c(C)ccc2C1CC (stereo not drawn) | n | -6.2
Cc1cc(C)nc(/N=C(\NC(=O)C(C)(C)C)Nc2ccccc2)n1 | n | n
O=C(CSc1cccc[n+]1[O-])NN(c1ccccc1)c1ccccc1 | n | n
CSCCC(NC(=O)c1ccc(Cl)cc1Cl)C(=O)OC1CCCCC1=O (stereo not drawn) | n | -8.1
CCc1cc(SC#N)cc(C)c1N | x | n
O=C(NCCc1ccccc1)c1ccc(NCC2CCCO2)c([N+](=O)[O-])c1 (stereo not drawn) | n | n
O=C(O)c1c2c(nc3ccccc13)/C(=C/c1ccccc1[N+](=O)[O-])CCC2 | x | n
CC(C)c1ccc(NC(=S)NNC(=O)c2cccs2)cc1 | n | n
COc1ccccc1C(=O)NC(=Nc1nc2ccccc2o1)NC(=O)c1ccccc1OC | n | -14
O=[N+]([O-])c1ccc(/C=N/Nc2nc(N3CCCCC3)nc(N3CCCCC3)n2)o1 | n | -5.6
COc1ccc(OCc2nc(-c3ccc(F)c(F)c3)cs2)cc1 | n | n
CN(C)S(=O)(=O)c1ccc(C(=O)Nc2cc3c(cc2C(=O)O)OCCCO3)cc1 | x | n
Cc1ccc(NC(=S)/C(=C(\[O-])c2ccc(Cl)s2)[n+]2cccc(CO)c2)cc1C | n | -7.8
SMILES | KCNQ2 enhance | KCNQ2 block
CCCn1nnnc1NCc1ccccc1Cl | x | n
Cc1ccccc1Nc1nc(N)nc(CSCC(=O)Nc2cccc(Br)c2)n1 | 27 | n
Cc1noc(C)c1CSc1nc2ccccc2c(=O)n1-c1ccccc1 | n | -7.1
COc1ccc(C(C#N)=C2C=CC(=NO)C=C2)cc1 | n | -5.73
COc1cccc(/C=N/NC(=O)c2c(-c3ccccc3)noc2C)c1OC | n | -7.3
CC(=O)Nc1ccc(S(=O)(=O)N2CCN(Cc3cccc([N+](=O)[O-])c3)CC2)cc1 | x | n
CCN1CCN(c2ccc(N3CCN(C(=O)c4ccc(Br)o4)CC3)nn2)CC1 | x | n
COC(=O)c1ccc(CNC(=O)C(NC(=O)c2ccco2)C(C)C)cc1 (stereo not drawn) | x | n
CCOC(=O)C(Cc1ccccc1)(Cc1ccccc1)C(C)=O | n | -6.4
Cc1cc(SCC(=O)NC(=O)c2cccn2C)nc2ccccc12 | x | n
O=C1NC(c2ccccc2O)Nc2ccccc21 (stereo not drawn) | x | n
COc1ccc(OCCNC(=S)Nc2cccc3ccccc23)cc1 | n | -6.24
O=C(NC1CCOc2ccccc21)C1CCCC1 (stereo not drawn) | x | n
CC(Oc1ccc(F)cc1)C(=O)Nc1cc(S(=O)(=O)N2CCOCC2)ccc1N1CCCCC1 (stereo not drawn) | n | -8.1
O=C(O)CN1CCCC1=Nc1ccccc1 | x | n
Cc1noc(C)c1CSCC(=O)N1CCN(c2ccc(F)cc2)CC1 | x | n
Cc1c(C(=O)N(C)Cc2cccc(F)c2)oc2c(Cl)cccc12 | n | -7.7
Cc1cc(C)c(C#N)c(SCC(=O)c2cc(C)n(CCc3ccccc3)c2C)n1 | n | -6.4
CC1(C)CC1C(=O)Nc1ccc([N+](=O)[O-])cc1Br (stereo not drawn) | n | n
COC(=O)c1sccc1NC(=O)Nc1ccc(C(C)=O)cc1 | x | n
COc1ccc(/C=C2\CCCC3C2=NN(C(=O)CSc2ncn[nH]2)C3c2ccc(OC)cc2)cc1 (stereo not drawn) | x | n
CCOC(=O)C1CCN(c2nc3ccccc3n2CC(=O)c2ccccc2)CC1 | x | n
CCN(CC)CCNc1nc(-c2ccccc2)nnc1C(F)(F)F | 9.04 | n
